Compounds with a hit are over-represented: about 22% of the library has one in this group of screens.
Pf growth 96h: Primary qHTS for delayed death inhibitors of the malarial parasite plastid, 96 hour incubation; P. falciparum luciferase reporter growth, 96 h; Potency, µM (doses to about 28.7 µM), without a hit: top-dose activity change, negative = inhibition, hits mostly inhibitors; actives 6.9% (n = 320,000); AID 504834, 2011; note: potency is the fitted concentration of half-maximal effect; % is set by controls: 0 for no effect and ±100 for the full control effect
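Cell-based qHTS: luciferase-tagged P. falciparum in erythrocytes (2% hematocrit, 0.05% parasitemia final) incubated with compounds for 96 hours, 37 C, 5% CO2; luciferase detection reagent then added and luminescence measured.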
Pf growth 48h: Primary qHTS for delayed death inhibitors of the malarial parasite plastid, 48 hour incubation | P. falciparum luciferase growth in erythrocytes, 48 h | Potency, µM (titrated, usually from 28.7 µM), without a hit: at the highest dose activity change, negative = inhibition, actives largely listed as inhibitors | actives 5.9% (n = 310,000) | AID 504832, 2011; note: potency is the fitted concentration of half-maximal effect; % is set by controls: 0 for no effect and ±100 for the full control effect
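Erythrocytes infected with P. falciparum carrying an integrated firefly luciferase reporter (2% hematocrit, 0.1% parasitemia final) were exposed to compounds in RPMI 1640 with 0.5% Albumax at 37 C, 5% CO2. Growth inhibition was scored as reduced luminescence.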
Shiga toxin inh: A qHTS for Small Molecule Inhibitors of Shiga Toxin; Vero cells, Shiga toxin protein synthesis inhibition reporter; inhibition, % at 38.7 µM; actives 9.2% (n = 290,000); in the data active = inhibition mostly above about 28%, no sharp cut-off; inactive = mostly below about 43%; note: 0% is about no effect
Cycloheximide cs: Cycloheximide Counterscreen for Small Molecule Inhibitors of Shiga Toxin; cell reporter, cycloheximide protein synthesis inhibition counterscreen; max response, %; actives 12% (n = 300,000); AID 2314, 2010; in the data active = max response mostly above about 13%, no sharp cut-off; inactive = mostly below about 14%; note: read at 38.3 µM for the half of the compounds with a filed dose; 0% is about no effect
LmPK inhibitor: qHTS Assay for Inhibitors of Leishmania Mexicana Pyruvate Kinase (LmPK); Q27686; purified LmPK, Kinase-Glo ATP luminescence, 1 h; actives 0.37% (n = 290,000); Potency, µM (titrated, usually from 57.5 µM), for inactives: top-dose activity change, negative = inhibition, usual class: inhibitors; note: potency is the fitted concentration of half-maximal effect; % is set by controls: 0 for no effect and ±100 for the full control effect
Target sequence (Q27686 whole entry, looked up): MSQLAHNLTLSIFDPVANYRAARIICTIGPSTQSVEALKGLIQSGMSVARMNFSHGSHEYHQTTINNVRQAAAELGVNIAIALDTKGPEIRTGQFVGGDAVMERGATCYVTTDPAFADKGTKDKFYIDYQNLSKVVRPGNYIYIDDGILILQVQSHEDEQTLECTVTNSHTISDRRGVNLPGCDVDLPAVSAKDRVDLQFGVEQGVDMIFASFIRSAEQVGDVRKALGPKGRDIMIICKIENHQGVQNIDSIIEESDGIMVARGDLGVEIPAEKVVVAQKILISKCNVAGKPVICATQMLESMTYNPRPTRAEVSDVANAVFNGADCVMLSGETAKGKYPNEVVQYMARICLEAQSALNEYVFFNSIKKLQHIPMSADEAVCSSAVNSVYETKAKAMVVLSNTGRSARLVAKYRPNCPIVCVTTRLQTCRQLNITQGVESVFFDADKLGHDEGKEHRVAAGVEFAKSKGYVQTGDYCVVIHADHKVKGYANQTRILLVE
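Pyruvate kinase activity monitored as ATP production (luciferase luminescence). Conditions: 0.1 nM enzyme, 0.5 mM PEP, 0.1 mM ADP, 1 h, RT; normalized against uninhibited and no-enzyme wells.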
Numbers without * were called inactive. Unless noted, calls come from the whole dose curve; as a rule, active = well fitted inhibition curve with a large enough effect; inconclusive = small, poorly fitted or top-dose-only effect, or another doubt; inactive = no such curve, though single readings can be large or run the other way.

O=c1[nH]c(C2CCN(S(=O)(=O)c3ccccc3C(F)(F)F)CC2)nc2c1nnn2Cc1cccc(F)c1 was read as Pf growth 96h inconclusive, Pf growth 48h 2.62µM*, Shiga toxin inh -4.9, Cycloheximide cs -4.5 and LmPK inhibitor 0.2%.
For COC(=O)Cn1c(=NC(=O)c2ccc(Cl)s2)sc2cc(C)ccc21 the results were Pf growth 96h 3.5%, Pf growth 48h 85.9%, Shiga toxin inh 39.5, Cycloheximide cs 18.2* and LmPK inhibitor -0.6%.
Screening CN(C)c1ccc(C(=O)OCC#CCSc2nnc(-c3cccc4ccccc34)o2)cc1 returned Pf growth 96h 23.2% and Pf growth 48h -8.9%.
For CC1=NN(c2nc(-c3ccc(F)cc3)cs2)C(=O)C1 the results were Pf growth 96h 36.6%, Pf growth 48h 6.4%, Shiga toxin inh -15.2, Cycloheximide cs -1.2 and LmPK inhibitor -1.5%.
O=C(CSc1nccc(-c2cccs2)n1)Nc1ccccc1 was read as Pf growth 96h -41.3%, Pf growth 48h -90.6%, Shiga toxin inh 10.2, Cycloheximide cs 7.0 and LmPK inhibitor 6.3%.
Clc1ccc(Cc2ccc(SCc3ccccc3)nn2)c(Cl)c1 was read as Pf growth 96h 1.8%, Pf growth 48h 18.1%, Shiga toxin inh -17.3, Cycloheximide cs 5.6 and LmPK inhibitor -2.6%.
Screening CCOC(=O)Cc1cc(=O)n2[nH]cc(-c3ccc(Cl)cc3)c2n1 returned Pf growth 96h 0.0%, Pf growth 48h -14.0%, Shiga toxin inh -4.1, Cycloheximide cs 10.5 and LmPK inhibitor -0.4%.
COc1cc(C2CC(=O)c3cnc(NC(=O)c4ccco4)nc3C2)cc(OC)c1OC (centres undefined) was read as Pf growth 96h 37.9%, Pf growth 48h -1.9%, Shiga toxin inh -10.3, Cycloheximide cs -4.8 and LmPK inhibitor -2.0%.
Screening Cc1cc(Br)ccc1SCC(=O)N1CCN(S(=O)(=O)c2ccccc2)CC1 returned Pf growth 96h inconclusive, Pf growth 48h inconclusive, Shiga toxin inh 38.3*, Cycloheximide cs 32.9* and LmPK inhibitor -7.0%.
For COc1ccccc1-n1cc(-c2ccccc2)c2c(=S)nc[nH]c21 the results were Pf growth 96h inconclusive, Pf growth 48h 13.1µM*, Shiga toxin inh -5.3, Cycloheximide cs 10.6 and LmPK inhibitor 3.3%.
`Cc1ccc(/C=C2/SC(=S)N(CCCC(=O)Nc3ccc(O)cc3)C2=O)cc1` gave Pf growth 96h 3.2%, Pf growth 48h inconclusive, Shiga toxin inh 25.5*, Cycloheximide cs 31.4* and LmPK inhibitor 2.0%.
`Cc1ccc(-n2c(SCC(=O)N3CC(=O)Nc4ccccc43)nc3ccccc3c2=O)cc1` gave Pf growth 96h inconclusive, Pf growth 48h 13.1µM*, Shiga toxin inh 1.3, Cycloheximide cs 0.8 and LmPK inhibitor 10.9%.
For O=C(CSc1ccccc1C(=O)O)NC1CCCCCCC1 the results were Pf growth 96h -17.3%, Shiga toxin inh -13.6, Cycloheximide cs -2.2 and LmPK inhibitor 3.7%.
For CC(=O)c1cccc(OCC(O)CNCC2COc3ccccc3O2)c1 (centres undefined) the results were Pf growth 96h 66.7%, Pf growth 48h -1.0%, Shiga toxin inh 5.1, Cycloheximide cs 2.3 and LmPK inhibitor -1.2%.
For CC(C)CN1CCC(=O)N([C@H](CSc2ccccc2)Cc2ccccc2)CC1 the results were Pf growth 96h 13.1µM*, Pf growth 48h inconclusive, Shiga toxin inh 5.3, Cycloheximide cs -0.3 and LmPK inhibitor -7.2%.
Cc1ccc(C(=O)NCN2CCN(c3ccccc3)CC2)cc1 was read as Pf growth 96h 17.9% and Pf growth 48h 9.1%.
Cc1nc2sccn2c1P(c1c(C)nc2sccn12)c1c(C)nc2sccn12 was read as Pf growth 96h inconclusive, Pf growth 48h 8.28µM*, Shiga toxin inh -12.2, Cycloheximide cs -0.9 and LmPK inhibitor -0.8%.
Screening Cn1c(NC(=O)C[n+]2cc(-c3ccc(Cl)c(Cl)c3)n3c2CCC3)cc(=O)n(C)c1=O returned Pf growth 96h 0.828µM*, Pf growth 48h 1.31µM*, Shiga toxin inh -2.6, Cycloheximide cs -2.5 and LmPK inhibitor -0.9%.
Screening Cc1cc(=O)n2ccsc2n1 returned Pf growth 96h 13.1µM*, Pf growth 48h 17.5%, Shiga toxin inh -9.7, Cycloheximide cs -1.3 and LmPK inhibitor -3.8%.
CC(=O)NNc1ncnc2c1cnn2-c1ccccc1 was read as Pf growth 96h inconclusive, Pf growth 48h inconclusive, Shiga toxin inh 12.2, Cycloheximide cs 10.8 and LmPK inhibitor -10.1%.
Screening O=C(NCC(=O)N1CC(O)CC1C(=O)N1CC(O)CC1C(=O)OCc1ccccc1)OCc1ccccc1 (centres undefined) returned Pf growth 96h 11.3%, Pf growth 48h 8.6%, Shiga toxin inh 87.7*, Cycloheximide cs 20.1 and LmPK inhibitor 1.9%.
For O=C(NC1CCS(=O)(=O)C1)N1CCCCC1 (centres undefined) the results were Pf growth 96h 4.15µM*, Shiga toxin inh -11.7, Cycloheximide cs -3.2 and LmPK inhibitor -1.5%.
COC(=O)c1cc2nc(-c3ccc(C)cc3)cc(C(F)(F)F)n2n1 was read as Pf growth 96h inconclusive, Pf growth 48h 23.9%, Shiga toxin inh -10.3, Cycloheximide cs 1.8 and LmPK inhibitor 5.0%.
Nc1c(C(=O)NC2CCCC2)c2nc3ccccc3nc2n1N was read as Pf growth 96h 295.4%, Pf growth 48h -1.1%, Shiga toxin inh 43.1*, Cycloheximide cs 70.5* and LmPK inhibitor -4.1%.
`CCc1cccc(OCCOC(=O)CNS(=O)(=O)c2ccc(NC(C)=O)cc2)c1` gave Pf growth 96h 41.1% and Pf growth 48h 37.9%.
`O=[N+]([O-])c1ccc(NCc2ccccc2)nc1` gave Pf growth 96h -4.8%, Pf growth 48h 72.9%, Shiga toxin inh 56.5*, Cycloheximide cs 54.6* and LmPK inhibitor 0.6%.
`CC(C)(C)C(=O)COC(=O)c1cccc(NC(=O)c2ccco2)c1` gave Pf growth 96h 27.4%, Pf growth 48h 4.2%, Shiga toxin inh 27.5, Cycloheximide cs 26.8* and LmPK inhibitor 1.9%.
For CN(C)S(=O)(=O)c1ccc(Cl)c(NC(=O)COC(=O)/C=C/c2ccc3ccccc3n2)c1 the results were Pf growth 96h -3.1% and Pf growth 48h -3.8%.
Screening COCCNc1c(-c2ccc(O)cc2)nc2ccc(Cl)cn12 returned Pf growth 96h -14.2%, Pf growth 48h 3.8%, Shiga toxin inh 35.8, Cycloheximide cs 12.8 and LmPK inhibitor 0.3%.
